Our source for the Potency and outcome values is PubChem BioAssay (Tox21).

Results filed as inconclusive are left out. The source made the active and inactive calls. Unless noted, calls come from the whole dose curve.

Assay [1] in a line: qHTS assay to identify small molecule antagonists of the sonic hedgehog signaling (Shh) pathway (AID 1259369). Note: nearly all actives have a fitted effect of over 45% in size. Note: potency is the fitted concentration of half-maximal effect. The method, boiled down: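 Screening used 3T3Gli1-Luc cells at 2,000 per well, compounds delivered in DMSO, and conditioned medium as agonist stimulus; plates incubated 24hr at 37 C and 5% CO2 before a 30min luciferase step.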
(qHTS replaces the single test concentration by a dilution series.)

Assay [2] addresses Estrogen receptor beta (Homo sapiens) (UniProt Q92731). Description: qHTS assay to identify small molecule agonists of the estrogen receptor beta (ER-beta) signaling pathway (AID 1259377; active = well fitted activation curve with a large enough effect in the signal ratio in the repeat runs, not every such curve was filed as active; the % refers to the signal ratio). The method, boiled down:
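Ratiometric beta-lactamase FRET read-out came after 2 h substrate loading at room temperature. It followed 16 h compound treatment at 37C of GripTite HEK293T cells carrying a UAS-bla reporter, plated in 2% charcoal-stripped FBS medium.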

Assay [3] shares this target. Description: qHTS assay to identify small molecule antagonists of the estrogen receptor beta (ER-beta) signaling pathway (AID 1259378; active = well fitted inhibition curve with a large enough effect in the signal ratio in the repeat runs, not every such curve was filed as active; the % refers to the signal ratio; note: potency is the fitted concentration of half-maximal effect). The procedure, abridged:
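ER-beta-UAS-bla HEK293T cells in 2% charcoal-stripped FBS medium treated with compound plus 1nM final 17-beta-estradiol for 16 hr at 37C. Beta-lactamase reporter read by FRET substrate fluorescence after 2 hours at room temperature.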

Assay [4] is described as follows: qHTS assay to identify small molecule agonists of the androgen receptor (AR) signaling pathway in the presence of an antagonist - cell viability counter screen (AID 1259379; active = well fitted curve in the direction sought with a large enough effect in the repeat runs; an effect the other way counts as inactive or inconclusive; note: nearly all actives have a fitted effect of over 25% in size; note: potency is the fitted concentration of half-maximal effect). The method, boiled down: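 In MDA-kb2 cells (human breast carcinoma, MMTV-luciferase), compounds at 15 concentrations plus 3.0uM nilutamide; 16 hr, 37C, 0% CO2; CellTiter-Fluor fluorescence read for viability.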

A short description of assay [5]: qHTS assay to identify small molecule antagonists of the estrogen receptor beta (ER-beta) signaling pathway - cell viability counter screen (AID 1259382; active = well fitted curve in the direction sought with a large enough effect in the repeat runs; an effect the other way counts as inactive or inconclusive; note: nearly all actives have a fitted effect of over 55% in size; note: potency is the fitted concentration of half-maximal effect). The procedure, abridged: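 Tox21 10K library tested in qHTS format on ER-beta-bla HEK293T cells stimulated with 1nM E2; 16 hr treatment at 37C. Same-well CellTiter-Glo luminescence served as the cell viability measure.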

The target in assay [6] is Estrogen receptor (Homo sapiens) (UniProt P03372). Nature of the assay: qHTS assay to identify small molecule agonists of the estrogen receptor alpha (ER-alpha) signaling pathway in the presence of an antagonist (AID 1259383). Note: top concentration of the series differs between compounds; nearly all actives have a fitted effect of over 15% in size. The procedure, abridged:
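In VM7Luc4E2 cells, 4,000 per well, compounds at 15 concentrations were co-incubated 22hr at 37C with 10.0nM final ICI-182,780. Luminescence from the stably transfected 4×ERE-luciferase reporter was recorded 30min after ONE-Glo addition.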

Assay [7] concerns the target Progesterone receptor (Homo sapiens) (UniProt P06401). Nature of the assay: qHTS assay to identify small molecule agonists of the progesterone receptor (PR) signaling pathway (AID 1346784). Note: nearly all actives have a fitted effect of over 30% in size. The method, boiled down: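 Agonist qHTS: compounds pinned onto 3,000 PR-UAS-bla HEK 293T cells per well in charcoal-stripped serum medium, 16hr at 37C, then beta-lactamase activity measured by LiveBLAzer FRET fluorescence after 2 hours at room temperature.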

For assay [8] the target is unchanged. Nature of the assay: qHTS assay to identify small molecule antagonists of the progesterone receptor (PR) signaling pathway (AID 1346795; active = well fitted inhibition curve with a large enough effect in the signal ratio in the repeat runs, not every such curve was filed as active; the % refers to the signal ratio; note: potency is the fitted concentration of half-maximal effect). The method, boiled down:
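Antagonist mode with agonist R5020 at 1 nM final and 16 hr incubation at 37C. Reporter was beta-lactamase driven by UAS in HEK293T (PR-UAS-bla), 2% charcoal-stripped serum; signal from LiveBLAzer FRET substrate, 2 hr at room temperature.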

Assay [9] in a line: qHTS assay to identify small molecule antagonists of the progesterone receptor (PR) signaling pathway - cell viability counter screen (AID 1346798; active = well fitted curve in the direction sought with a large enough effect in the repeat runs; an effect the other way counts as inactive or inconclusive; note: nearly all actives have a fitted effect of over 50% in size; note: potency is the fitted concentration of half-maximal effect). The method, boiled down: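 Cytotoxicity read as CellTiter-Glo luminescence (30 min, room temperature) in the same wells as the beta-lactamase readout. HEK293T PR-UAS-bla cells in charcoal-stripped 2% FBS received compound and R5020, then 16 h at 37C, 5% CO2.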

A short description of assay [10]: qHTS assay to identify small molecule agonists of the progesterone receptor (PR) signaling pathway - cell viability counter screen (AID 1346799). Note: nearly all actives have a fitted effect of over 45% in size. Note: potency is the fitted concentration of half-maximal effect. The procedure, abridged: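 Cytotoxicity measured by CellTiter-Glo luminescence (30 min, RT) in the same wells as the PR beta-lactamase agonist read. Those HEK293T cells had 16 h compound treatment at 37 C in 2% charcoal-stripped FBS medium.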

Assay [11] can be described thus: qHTS assay to identify small molecule antagonists of the TGF-beta/Smad signaling pathway - cell viability counter screen (AID 1346824; active = well fitted curve in the direction sought with a large enough effect in the repeat runs; an effect the other way counts as inactive or inconclusive; note: nearly all actives have a fitted effect of over 50% in size). The procedure, abridged: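 SBE-bla HEK 293T cells, incubated overnight, then compound plus 0.25 ng/mL TGF-beta1 (stock added) for 5 hr at 37 C. Viability was read in the same wells by CellTiter-Glo luminescence after 30 min at room temperature.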

Assay [12] is described as follows: qHTS assay to identify small molecule agonists of the TGF-beta/Smad signaling pathway (AID 1346859; active = well fitted activation curve with a large enough effect in the signal ratio in the repeat runs, not every such curve was filed as active; the % refers to the signal ratio; note: series mostly up to about 77 µM). The procedure, abridged:
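Fluorescence (ex 405 nm; em 460 and 530 nm) was read 2 h after LiveBLAzer FRET substrate at RT. The preceding compound treatment of overnight-plated SBE-bla HEK293T cells lasted 5 h at 37 C.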

In assay [13] the target is Thyrotropin-releasing hormone receptor (Homo sapiens) (UniProt P34981). Description: qHTS assay to identify small molecule antagonists of the thyrotropin-releasing hormone receptor (TRHR) signaling pathway (AID 1346877; active = well fitted inhibition curve with a large enough effect in the repeat runs, not every such curve was filed as active; note: series mostly up to about 51 µM). The method, boiled down: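 In this cell-based calcium flux format, HEK293 cells expressing TRHR received test compound for 5 min before the agonist TRH (1 nM final). Dye loading lasted 2 h at 37 °C.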
Sequence of Thyrotropin-releasing hormone receptor (Homo sapiens) (P34981 whole entry, looked up): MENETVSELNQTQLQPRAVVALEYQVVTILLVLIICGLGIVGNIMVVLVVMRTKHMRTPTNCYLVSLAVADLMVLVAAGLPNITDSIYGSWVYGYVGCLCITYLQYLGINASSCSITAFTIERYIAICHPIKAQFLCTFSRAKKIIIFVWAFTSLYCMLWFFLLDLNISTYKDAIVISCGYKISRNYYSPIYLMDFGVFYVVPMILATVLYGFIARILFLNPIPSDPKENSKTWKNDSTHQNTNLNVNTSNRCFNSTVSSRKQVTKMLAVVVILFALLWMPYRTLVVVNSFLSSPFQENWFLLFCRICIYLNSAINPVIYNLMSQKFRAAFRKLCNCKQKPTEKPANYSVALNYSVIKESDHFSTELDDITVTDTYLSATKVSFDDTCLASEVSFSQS

Assay [14] has the same target. Description: qHTS assay to identify small molecule agonists of the thyrotropin-releasing hormone receptor (TRHR) signaling pathway (AID 1346891). Note: series mostly up to about 58 µM. The method, boiled down:
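Agonist-mode intracellular calcium readout: kinetic fluorescence over 3 min at 1 s intervals after compound addition to TRHR-HEK293 cells (18 h seeded, 2 h dye-loaded at 37 C). Fifteen concentrations, triplicates.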

Assay [15] can be described thus: qHTS assay to identify small molecule agonists or antagonists of the thyroid stimulating hormone receptor (TSHR) signaling pathway - wild type cell line counter screen (AID 1259384). The procedure, abridged:
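Wild-type Hek293 cells, 800/well, 18 h at 37C, then compound with Ro20-1724 for 30 min RT. cAMP by HTRF (cAMP-d2/anti-cAMP cryptate), 1 h RT, fluorescence read. 15 concentrations, triplicates.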

Assay [16] has as its target Thyrotropin receptor (Homo sapiens) (UniProt P16473). Nature of the assay: qHTS assay to identify small molecule antagonists of the thyroid stimulating hormone receptor (TSHR) signaling pathway (AID 1259385). Note: nearly all actives have a fitted effect of over 20% in size. Note: potency is the fitted concentration of half-maximal effect. The procedure, abridged:
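TSHR-HEK293 cells (800/well) plated 18 h, then compounds with Ro20-1724 and TSH at 1.5 ng/mL final, 30 min at room temperature. cAMP quantified by HTRF (cAMP-d2/anti-cAMP-cryptate, 1 h); 15 concentrations in triplicate.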

Assay [17] in a line: qHTS assay to identify small molecule agonists of the estrogen receptor alpha (ER-alpha) signaling pathway in the presence of an antagonist - cell viability counter screen (AID 1259386; active = well fitted curve in the direction sought with a large enough effect in the repeat runs; an effect the other way counts as inactive or inconclusive;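 note: cells exposed to compounds for 22 h at 37 °C before the viability read; nearly all actives have a fitted effect of over 30% in size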; note: potency is the fitted concentration of half-maximal effect). The method, boiled down: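 Fluorescent CellTiter-Fluor viability signal from VM7Luc4E2 cells, with the reagent added during the final hour of a 22hr compound exposure at 37C in the presence of 10.0nM ICI-182,780.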

Assay [18] is described as follows: qHTS assay to identify small molecule agonists of the TGF-beta/Smad signaling pathway - cell viability counter screen (AID 1346829; active = well fitted curve in the direction sought with a large enough effect in the repeat runs; an effect the other way counts as inactive or inconclusive; note: top concentration of the series differs between compounds; nearly all actives have a fitted effect of over 45% in size). The procedure, abridged: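 HEK 293T SBE-bla line, 5 hr compound exposure at 37 C, multiplexed CellTiter-Glo viability read by luminescence.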
Assay [19] is described as follows: qHTS assay to identify small molecule agonists of the estrogen receptor beta (ER-beta) signaling pathway - cell viability counter screen (AID 1259380; active = well fitted curve in the direction sought with a large enough effect in the repeat runs; an effect the other way counts as inactive or inconclusive; note: nearly all actives have a fitted effect of over 30% in size; note: potency is the fitted concentration of half-maximal effect). The method, boiled down:
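Viability of ER-beta-UAS-bla HEK293T cells was determined by CellTiter-Glo luminescence following 16 hr treatment with test compounds at 37C.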

For assay [20], the target named is Androgen receptor (Homo sapiens) (UniProt P10275). Nature of the assay: qHTS assay to identify small molecule agonists of the androgen receptor (AR) signaling pathway in the presence of an antagonist (AID 1259381). Note: nearly all actives have a fitted effect of over 15% in size. The method, boiled down: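 Here, 15-concentration compound series were pin-transferred onto MDA-kb2 MMTV-luciferase cells already dosed with nilutamide (3.0uM final). After 16hr at 37C, ONE-Glo was added and luminescence read 30min later at room temperature.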
Sequence of Androgen receptor (Homo sapiens) (P10275 whole entry, looked up): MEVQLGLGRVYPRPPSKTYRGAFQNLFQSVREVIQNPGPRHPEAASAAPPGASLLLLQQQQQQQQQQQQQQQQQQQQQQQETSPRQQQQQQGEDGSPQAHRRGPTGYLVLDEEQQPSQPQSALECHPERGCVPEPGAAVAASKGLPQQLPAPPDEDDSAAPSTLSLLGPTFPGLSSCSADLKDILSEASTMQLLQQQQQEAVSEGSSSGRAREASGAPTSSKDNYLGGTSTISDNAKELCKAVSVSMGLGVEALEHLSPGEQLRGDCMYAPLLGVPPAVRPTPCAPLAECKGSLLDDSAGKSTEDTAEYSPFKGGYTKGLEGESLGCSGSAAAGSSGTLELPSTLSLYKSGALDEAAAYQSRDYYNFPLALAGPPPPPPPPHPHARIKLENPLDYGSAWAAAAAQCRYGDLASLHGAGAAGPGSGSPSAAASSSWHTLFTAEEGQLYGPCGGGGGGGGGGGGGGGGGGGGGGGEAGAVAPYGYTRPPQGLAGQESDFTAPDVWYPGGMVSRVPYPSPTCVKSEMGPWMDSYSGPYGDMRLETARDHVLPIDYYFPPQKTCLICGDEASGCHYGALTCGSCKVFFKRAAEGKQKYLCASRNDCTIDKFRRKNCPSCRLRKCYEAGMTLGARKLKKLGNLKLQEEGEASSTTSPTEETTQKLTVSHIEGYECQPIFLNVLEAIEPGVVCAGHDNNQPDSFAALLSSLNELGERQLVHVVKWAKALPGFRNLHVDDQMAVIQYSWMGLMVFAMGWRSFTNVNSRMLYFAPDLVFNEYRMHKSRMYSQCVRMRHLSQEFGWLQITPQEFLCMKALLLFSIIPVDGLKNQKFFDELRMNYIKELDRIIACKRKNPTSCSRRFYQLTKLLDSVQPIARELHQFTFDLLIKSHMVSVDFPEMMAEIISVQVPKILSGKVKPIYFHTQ

Sequence of Progesterone receptor (Homo sapiens) (P06401 whole entry, looked up): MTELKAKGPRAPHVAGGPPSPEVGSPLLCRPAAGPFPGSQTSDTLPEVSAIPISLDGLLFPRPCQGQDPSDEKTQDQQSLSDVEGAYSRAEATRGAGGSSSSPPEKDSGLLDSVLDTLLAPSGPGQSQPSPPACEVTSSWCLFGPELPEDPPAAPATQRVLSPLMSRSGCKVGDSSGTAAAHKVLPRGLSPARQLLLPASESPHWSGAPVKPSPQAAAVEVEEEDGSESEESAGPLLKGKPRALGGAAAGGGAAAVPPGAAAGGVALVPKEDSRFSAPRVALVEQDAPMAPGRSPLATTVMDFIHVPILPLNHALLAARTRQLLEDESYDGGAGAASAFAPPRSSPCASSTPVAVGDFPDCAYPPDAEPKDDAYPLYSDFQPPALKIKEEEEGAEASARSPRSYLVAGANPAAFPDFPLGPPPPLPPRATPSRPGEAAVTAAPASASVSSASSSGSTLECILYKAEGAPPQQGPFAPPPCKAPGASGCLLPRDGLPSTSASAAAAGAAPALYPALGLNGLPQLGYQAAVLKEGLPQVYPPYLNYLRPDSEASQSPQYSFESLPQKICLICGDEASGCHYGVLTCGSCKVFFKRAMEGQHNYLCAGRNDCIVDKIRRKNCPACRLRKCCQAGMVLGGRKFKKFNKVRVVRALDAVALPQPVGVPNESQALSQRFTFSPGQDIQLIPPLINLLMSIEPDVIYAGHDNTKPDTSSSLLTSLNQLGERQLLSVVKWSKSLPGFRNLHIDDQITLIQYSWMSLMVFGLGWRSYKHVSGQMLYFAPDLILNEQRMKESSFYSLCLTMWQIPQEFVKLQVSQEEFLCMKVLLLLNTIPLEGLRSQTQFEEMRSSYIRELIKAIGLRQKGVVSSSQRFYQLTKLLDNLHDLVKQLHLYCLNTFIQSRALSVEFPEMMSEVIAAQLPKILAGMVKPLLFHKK
Sequence of Estrogen receptor beta (Homo sapiens) (Q92731 whole entry, looked up): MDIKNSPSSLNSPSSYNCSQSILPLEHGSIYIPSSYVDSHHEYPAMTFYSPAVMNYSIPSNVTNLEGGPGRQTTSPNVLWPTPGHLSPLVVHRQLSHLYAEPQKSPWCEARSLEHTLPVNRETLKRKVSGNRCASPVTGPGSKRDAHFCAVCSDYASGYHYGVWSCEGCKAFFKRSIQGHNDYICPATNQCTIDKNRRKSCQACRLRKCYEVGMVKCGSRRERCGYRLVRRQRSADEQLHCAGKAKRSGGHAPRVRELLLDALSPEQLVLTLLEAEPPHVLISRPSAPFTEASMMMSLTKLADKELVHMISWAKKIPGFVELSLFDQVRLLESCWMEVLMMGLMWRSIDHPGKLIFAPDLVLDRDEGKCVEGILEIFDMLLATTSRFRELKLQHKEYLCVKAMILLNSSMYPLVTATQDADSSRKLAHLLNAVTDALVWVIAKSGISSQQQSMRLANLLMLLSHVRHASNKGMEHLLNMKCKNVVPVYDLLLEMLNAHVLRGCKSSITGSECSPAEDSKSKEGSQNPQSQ
Sequence of Thyrotropin receptor (Homo sapiens) (P16473 whole entry, looked up): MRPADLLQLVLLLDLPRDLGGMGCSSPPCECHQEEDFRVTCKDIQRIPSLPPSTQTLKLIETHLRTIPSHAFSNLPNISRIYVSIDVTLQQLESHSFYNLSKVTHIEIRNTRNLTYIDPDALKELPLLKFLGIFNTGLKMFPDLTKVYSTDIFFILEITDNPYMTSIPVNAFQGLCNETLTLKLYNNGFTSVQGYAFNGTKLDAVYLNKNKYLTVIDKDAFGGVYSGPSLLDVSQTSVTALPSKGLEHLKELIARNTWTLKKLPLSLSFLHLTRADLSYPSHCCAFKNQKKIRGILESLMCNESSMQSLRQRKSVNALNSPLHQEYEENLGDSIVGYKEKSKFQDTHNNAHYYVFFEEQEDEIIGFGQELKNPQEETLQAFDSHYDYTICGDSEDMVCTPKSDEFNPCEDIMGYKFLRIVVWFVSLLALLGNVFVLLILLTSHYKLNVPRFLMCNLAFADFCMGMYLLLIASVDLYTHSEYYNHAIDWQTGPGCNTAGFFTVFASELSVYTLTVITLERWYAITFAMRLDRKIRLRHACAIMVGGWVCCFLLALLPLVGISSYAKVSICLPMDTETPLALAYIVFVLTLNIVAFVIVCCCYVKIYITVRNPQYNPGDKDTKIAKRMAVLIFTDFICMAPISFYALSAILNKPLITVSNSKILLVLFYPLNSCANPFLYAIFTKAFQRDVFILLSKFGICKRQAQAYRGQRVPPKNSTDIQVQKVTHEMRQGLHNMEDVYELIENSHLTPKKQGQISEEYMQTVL
Sequence of Estrogen receptor (Homo sapiens) (P03372 whole entry, looked up): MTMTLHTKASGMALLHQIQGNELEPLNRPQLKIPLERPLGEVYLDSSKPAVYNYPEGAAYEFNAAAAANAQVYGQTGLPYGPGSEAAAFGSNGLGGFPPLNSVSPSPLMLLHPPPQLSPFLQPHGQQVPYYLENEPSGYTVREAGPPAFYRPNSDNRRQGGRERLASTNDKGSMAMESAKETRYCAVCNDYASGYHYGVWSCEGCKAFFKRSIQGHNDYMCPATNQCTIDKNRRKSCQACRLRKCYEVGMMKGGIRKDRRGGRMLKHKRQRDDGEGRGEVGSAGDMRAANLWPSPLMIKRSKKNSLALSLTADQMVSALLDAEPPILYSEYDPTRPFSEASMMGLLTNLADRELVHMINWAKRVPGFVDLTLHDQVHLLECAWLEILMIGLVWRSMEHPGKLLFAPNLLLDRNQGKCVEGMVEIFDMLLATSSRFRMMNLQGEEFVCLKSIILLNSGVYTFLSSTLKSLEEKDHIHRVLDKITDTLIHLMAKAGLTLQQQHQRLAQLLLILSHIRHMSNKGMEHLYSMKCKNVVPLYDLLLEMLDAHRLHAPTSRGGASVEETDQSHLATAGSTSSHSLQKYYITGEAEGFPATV

On to `CCCCC(CC)C(=O)OCCOCCOCCOCCOC(=O)C(CC)CCCC` (stereo not given), for which the Potency result in [1], in assay [2], in assay [3], in assay [4], in assay [5] and in assay [6] was “inactive” each time. The Potency result in assay [7], in assay [8], in assay [9], in assay [10] and in assay [14] was “inactive” each time. The molecule was classed as inactive in assay [11], in [12] and in assay [13].

`CC[C@@H]([C@H](C)O)n1ncn(-c2ccc(N3CCN(c4ccc(OC[C@@H]5CO[C@@](Cn6cncn6)(c6ccc(F)cc6F)C5)cc4)CC3)cc2)c1=O`: the Potency was 0.188 µM (active) in assay [1]; 5.96 µM (active) in assay [3]; 11.9 µM (active) in assay [4]; 9.44 µM (active) in assay [5]; 29.8 µM (active) in assay [16]; 16.8 µM (active) in assay [9]. Moreover, in assay [10], the Potency was 16.8 µM (active). Further, the Potency entry in [2], in [17] and in assay [7] was “inactive” each time. The molecule was called inactive in assay [15], in assay [12] and in assay [13].

Turning to `C[N+]1(C)CCC(=C(c2ccccc2)c2ccccc2)CC1`, the Potency entry in [1], in assay [2], in assay [3], in assay [4], in assay [5] and in assay [17] was “inactive” throughout. In addition, the Potency entry in assay [7], in [8], in assay [9] and in assay [10] was “inactive” each time. Moreover, the result in assay [15], in assay [11], in assay [18], in [12] and in assay [13] was inactive.

For the molecule `Cc1cc(S(=O)(=O)O)ccc1N=Nc1c(O)ccc2ccccc12`, the Potency result in assay [1], in [2], in assay [3], in assay [5], in assay [7] and in assay [8] was “inactive” in each case. Also, the Potency entry in [10] was “inactive”. Also, the Potency in assay [4] was 30.6 µM (active); in assay [17] it was 27.3 µM (active). Further, the molecule was classed as inactive in assay [15], in assay [11], in [18] and in assay [12].

With `O=S(=O)(c1ccccc1)c1ccc(Cl)cc1`, the Potency result in assay [1], in assay [2], in [4], in assay [19], in assay [5] and in [6] was “inactive” in each case. The Potency result in assay [16], in [17], in [7], in assay [9] and in assay [14] was “inactive” in each case. The result in assay [15], in assay [11], in assay [18], in [12] and in assay [13] was inactive. The Potency in assay [8] was 24.3 µM (active).

As to `CC(C)(C)CC(C)(C)c1ccc(OCCO)cc1`, the Potency in assay [1] is 15.3 µM (active); in assay [3], 43 µM (active); in assay [4], 30.5 µM (active); in assay [17], 34.2 µM (active); in assay [8] it was 48.3 µM (active). The Potency result in [2], in assay [20], in assay [6], in [7] and in assay [14] was “inactive” each time. Moreover, the molecule was called inactive in [11], in assay [18], in assay [12] and in [13].

With `CC[C@H](NC(=O)c1cc(F)ccc1NS(=O)(=O)c1cccc2cccnc12)c1ccccc1`, the Potency entry in [1], in assay [2], in [3], in assay [4], in assay [6] and in assay [16] was “inactive” throughout. The Potency result in assay [17], in assay [10] and in assay [14] was “inactive” in each case. Also, in assay [19], the Potency is 18.3 µM (active). The outcome in assay [11], in assay [18], in [12] and in [13] was inactive.

Turning to `CCCCCCCCCCCCCCC[C@H](O)[C@@H](N)CO`, the Potency result in [1], in assay [3], in assay [4], in assay [19], in assay [20] and in assay [5] was “inactive” throughout. The Potency result in assay [6], in assay [7] and in [10] was “inactive” throughout. Moreover, the result in assay [15], in assay [11], in [18], in assay [12] and in [13] was inactive. Besides, the Potency in assay [16] was 26.6 µM (active).
